Measured values reported in PubChem BioAssay AID1851 (National Center for Advancing Translational Sciences (NCATS), 2009).
“And” between values parts separate entries of the source, which are not always exact repeats. Identical values can stand only once. Screen size: about 16,000 compounds; about 5,100 (32%) were called active. Inconclusive results (about 25%) are left out. The list shows a part of the results. Values without a mark were called inactive. Calls come from the whole dose curve; as a rule, active = well fitted curve in the direction sought with a large enough effect; inconclusive = small, poorly fitted or top-dose-only effect, or effect the other way; inactive = no such curve, though single readings can be large or run the other way.

molecular target: Cytochrome P450 3A4 (Homo sapiens) (UniProt P08684); assay: Cytochrome panel assay with activity outcomes; details: recombinant CYP, pro-luciferin dealkylation, luminescence, p450-cyp3a4; series mostly up to 57.1 µM; activity, negative = inhibition: at the top concentration
Sequence (P08684 whole entry, looked up): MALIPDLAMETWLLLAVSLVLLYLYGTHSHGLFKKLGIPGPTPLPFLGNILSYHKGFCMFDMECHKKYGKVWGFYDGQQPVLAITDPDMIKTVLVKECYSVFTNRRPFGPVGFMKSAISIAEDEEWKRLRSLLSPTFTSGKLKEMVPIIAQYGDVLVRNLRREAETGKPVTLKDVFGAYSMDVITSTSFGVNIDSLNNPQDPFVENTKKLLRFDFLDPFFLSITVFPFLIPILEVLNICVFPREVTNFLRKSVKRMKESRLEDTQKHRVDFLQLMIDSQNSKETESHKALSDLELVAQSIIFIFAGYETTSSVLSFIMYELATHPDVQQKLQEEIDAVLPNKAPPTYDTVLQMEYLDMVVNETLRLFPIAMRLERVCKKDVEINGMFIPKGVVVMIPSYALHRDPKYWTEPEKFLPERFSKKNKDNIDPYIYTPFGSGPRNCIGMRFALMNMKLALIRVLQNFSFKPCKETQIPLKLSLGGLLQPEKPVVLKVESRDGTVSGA
% is set by controls: 0 for no effect and ±100 for the full control effect.

Row | Structure (SMILES) | AC50 | activity, negative = inhibition
1 | CC(C)Oc1ccc(CNC(=O)CC(c2ccccc2)c2cc(Cl)ccc2O)cc1 (stereo not drawn) | 10 µM (active) | 
2 | O=C1C[C@@H](O)[C@@H](O)[C@H]2[C@@H]3C(=O)N(C4CCCCC4)C(=O)[C@@H]3CC[C@H]12 |  | -5.08% [at 11.4 µM] and -17.3% [at 11.4 µM] and -26.5% [at 11.4 µM]
3 | COc1ccccc1CN1CC[C@@]2(CCCN(C(C)=O)C2)C1 |  | -22.3%
4 | CC(=O)O[C@]1(C)N=NC2(CCCCC2)O1 |  | -7.61% [at 11.4 µM]
5 | O=C(O)COc1ccc(OCCNC[C@@H](O)COc2ccccc2)cc1 |  | -17.3%
6 | CN1CCC(n2[nH]c(-c3ccccc3)c(Cc3ccccc3)c2=O)CC1 | 3.98 µM (active) | 
7 | CS(=O)(=O)c1ccc([C@H](O)[C@H](CO)NC(=O)C(Cl)Cl)cc1 |  | -5.21% [at 25.6 µM]
8 | Cc1ccc2[nH]c3c(c2c1)CN(C(=O)CN1c2ccc(F)cc2CCC1C)CC3 (stereo not drawn) | 8.91 µM (active) | 
9 | Cc1cc(NC(=O)C2=C(O)c3ccccc3S(=O)(=O)N2C)no1 |  | -4.95% [at 25.6 µM]
10 | CCC/C=C(\CCC)C(NC(=O)OCC(C)C)c1ccc(C(=O)OC)cc1 (stereo not drawn) | 12.6 µM (active) | 
11 | COC(=O)c1ccc(C(=O)OC)c(NC(=S)N2CCN(c3ccccc3)CC2)c1 | 7.94 µM (active) | 
12 | COc1cc(/C=N/NC(N)=O)c(Br)cc1OCC(=O)Nc1ccccc1C | 3.55 µM (active) | 
13 | Cc1cccc(-c2nc(CN3CCCC(C(=O)NC4CCCCC4)C3)c(C)o2)c1 (stereo not drawn) | 3.16 µM (active) | 
14 | CCc1ccccc1NC(=S)NCc1ccc2c(c1)OCO2 | 4.47 µM (active) | 
15 | Clc1ccc(-n2nnnc2CN2CCOCC2)cc1 |  | -2.71%
16 | COc1ccc(C(=O)N2CCC3(CCCN(C(=O)Nc4cccc(C#N)c4)C3)CC2)cc1 | 6.31 µM (active) | 
17 | COc1ccc2[nH]cc(CCNc3nc(-c4ccccc4OC)nc4ccccc34)c2c1 | 2.51 µM (active) | 
18 | CCOC(=O)N1CCN(C(=O)CNCc2cccs2)CC1 |  | -4.69%
19 | CCN=C1NN=C(c2ccc(C)cc2)CS1 | 15.8 µM (active) | 
20 | Clc1ccccc1-c1nccc(NCCN2CCOCC2)n1 | 15.8 µM (active) | 
21 | N#C/C(=C\N1CCNC1=S)C(=O)c1ccc2ccccc2c1 |  | -26% [at 11.4 µM]
22 | Cn1cc(-c2nnc(-c3ccccc3)o2)c2ccccc21 | 14.1 µM (active) | 

Row | Structure (SMILES) | AC50 | activity, negative = inhibition
23 | CCCCCC1=C2CNC(C)(C(=O)OC)C=C2C(C)C1=O (stereo not drawn) | 12.6 µM (active) | 
24 | Cc1noc(C)c1-c1cncnc1N1CCN(C)CC1 | 12.6 µM (active) | 
25 | O=C(O)[C@@H](O)Cc1ccccn1 |  | 15.2% [at 11.4 µM]
26 | C=C1C(=O)C=C2CN(C(=O)c3ccccc3)[C@@](Cc3ccc(OC)cc3)(C(=O)OC)[C@@H]12 | 1.58 µM (active) | 
27 | COc1ccc2[nH]c(=O)c(CN(CCc3ccccc3)C(C)=O)cc2c1 | 17.8 µM (active) | 
28 | COC(=O)N1CCC[C@@]2(CCN(c3ccncc3)C2)C1 | 3.98 µM (active) | 
29 | CCOc1ccc(C(=O)NC(=S)N(Cc2ccccc2)Cc2ccccc2)cc1 | 10 µM (active) | 
30 | CC(C)CO/N=C1/C[C@@H](O)[C@@H](O)[C@@H]2[C@@H]3C(=O)N(Cc4ccccc4)C(=O)[C@H]3CC[C@@H]12 |  | -11.8% [at 11.4 µM]
31 | C/C(N)=C(/C#N)C(=O)CSc1nnc(COc2cc(C)ccc2C)o1 | 3.55 µM (active) | 
32 | CCOC(=O)c1ccccc1N/C=C1\CCCCC1=O |  | -9.45% [at 11.4 µM]
33 | O=S(=O)(NCc1cn2ccsc2n1)c1ccc(Oc2ccccc2)cc1 | 11.2 µM (active) | 
34 | CCOc1ccc(NC(=O)N2CCC(c3ccc(C)cc3)C2)cc1 (stereo not drawn) | inactive | 
35 | Cc1ccc(-c2ccc(=O)n(CC(=O)N3CCN(c4cccc(C)c4)C(C)C3)n2)cc1 (stereo not drawn) | 14.1 µM (active) | 
36 | COc1ccc(NS(=O)(=O)c2cc(-c3nnnn3C)ccc2OC)cc1 |  | -15.9% [at 11.4 µM]
37 | CCOc1ccccc1NC(=O)C(=O)NCC1CCCN1CC (stereo not drawn) |  | -6.39%
38 | COC(=O)CSc1cc(C(F)(F)F)nc(-c2ccccn2)n1 |  | 18.3%
39 | COc1cccc2c1C(=O)c1c(O)c3c(c(O)c1C2=O)C[C@@](O)(C(=O)CO)C[C@H]3O[C@H]1C[C@@H](N)[C@H](O)[C@@H](C)O1.[W] |  | -15.2% [at 11.4 µM]
40 | CCn1c(SCC(=O)N2CCN(S(=O)(=O)c3ccccc3)CC2)nnc1-c1cccs1 | 1.12 µM (active) | 
41 | COc1ccc(Br)cc1C(=O)Nc1ccc(Cc2ccncc2)cc1 | 0.708 µM (active) | 
42 | C[Si](C)(c1ccc(C(=O)O)cc1)c1ccc(C(=O)O)cc1 |  | -6.28% [at 11.4 µM]
43 | CCOC(=O)c1ccc(NC(=O)Nc2ccc3c4c(cccc24)C(=O)N3CC)cc1 |  | -0.607%
